A selection: hits, their analogues and other compounds. The true share with any hit is near 19%.
ELG1 repair inh: blocks ELG1-dependent DNA repair in HEK293T cells. HEK293T ELG1-luciferase reporter, luminescence, 16 h; DNA damage induced by 5-fluorouridine. Potency, µM (series often up to 46.1 µM), without a hit: at the top dose activity change, negative = inhibition, most hits filed as inhibitors. actives 2.3% (n = 330,000). AID 504467; also: potency is read from the fitted curve at half-maximal effect; nearly all actives have a fitted effect of over 55% in size
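Overnight (16 hr) co-exposure of 2,000 cells/well to 5-fluorouridine and compound at 37 °C preceded detection. Luciferase was quantified via ONE-Glo luminescence; loss of signal denotes inhibition.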
DT40 TDP1 CPT: DT40-hTDP1 cell growth loss with CPT | chicken DT40 Tdp1-/-;hTDP1 cells + 20 nM CPT, ATP luminescence, 48 h | Potency, µM (doses to about 46.2 µM), inactives show at the highest dose activity change, negative = growth inhibition, usual class: inhibitors | actives 12% (n = 420,000) | AID 686979; also: potency is read from the fitted curve at half-maximal effect; nearly all actives have a fitted effect of over 55% in size
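Cell growth measured by CellTiter-Glo luminescence after a minimum 48 h, 37 C compound exposure with 20 nM CPT in Tdp1-knockout DT40 cells stably expressing hTDP1, seeded 400/well; qHTS titration format.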
TDP1 cell noCPT: qHTS for Inhibitors of human tyrosyl-DNA phosphodiesterase 1 (TDP1): qHTS in cells in absence of CPT. actives 15% (n = 420,000). AID 686978, 2013. Potency, µM (highest dose often 46.2 µM), for inactives: top-dose activity change, negative = growth inhibition, hits mostly inhibitors. DT40 Tdp1-/- hTDP1 cells, no CPT, ATP luminescence, 48 h; also: potency is read from the fitted curve at half-maximal effect; nearly all actives have a fitted effect of over 55% in size
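DT40 Tdp1-/-;hTDP1 cells, no CPT (DMSO vehicle only), 400 cells/well; compounds pin-transferred; ≥48 hr, 37 °C; CellTiter-Glo 30 min RT dark, luminescence read.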
TDP1 block: inhibitors of human tyrosyl-DNA phosphodiesterase TDP1; Q9NUW8; recombinant TDP1, AlphaScreen DNA substrate cleavage; Potency, µM (highest dose often 130 µM), inactives show top-dose activity change, negative = inhibition, actives largely listed as inhibitors; actives 0.28% (n = 350,000); also: potency is read from the fitted curve at half-maximal effect; nearly all actives have a fitted effect of over 40% in size
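Here, a 5' biotin and 3' phosphotyrosine-FITC DNA oligonucleotide reports Tdp1 activity: intact substrate bridges AlphaScreen beads, while cleavage leaves a 3' phosphate and drops signal. All incubations at room temperature.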
Giardia kill: Giardia lamblia killing; Giardia lamblia trophozoite viability; activity change, % at 7.66 µM, hits read low; actives 0.15% (n = 340,000); in the data active = activity change below about -80%; inconclusive = between about -30% and that limit;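 also: parasites exposed to compound for two days anaerobically before the ATP read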
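Viability, read as ATP luminescence: trophozoites at 100 cells/well, compound added, 48 hrs anaerobic at 37 deg C, then 15-30 min room-temperature development before reading.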
IL-1B inflam inh: inhibitors of inflammasome signaling (IL-1 beta secretion) | actives 4.7% (n = 360,000) | activity change, % at 57.5 µM | THP-1 LPS/ATP IL-1B secretion, AlphaLISA, 16 h; hits give low values; in the data active = activity change below about -50%; inconclusive = mostly about -30% to -49%
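Secreted IL-1B measured by AlphaLISA bead assay after 16 h compound exposure of THP-1 cells; compounds (final up to 57.5 uM) added 1 h before LPS (250 ng/mL) and ATP (1.25 mM) stimulation; lower signal means less secretion.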
ELG1 FLuc counter: luciferase inhibition in cell-free luciferin readout for ELG1 hits. AID 624247. Potency, µM (titrated, usually from 46.1 µM), for inactives: top-dose activity change, negative = inhibition, most hits filed as inhibitors. shares compounds with ELG1 repair inh. cell-free firefly luciferase luminescence counter-screen, ViewLux. actives 3% (n = 350); also: potency is read from the fitted curve at half-maximal effect
ELG1 Luc conf: human ELG1 repair inhibition, luciferase-tagged ELG1 confirmation. Potency, µM (series often up to 46.1 µM), for inactives: at the highest dose activity change, negative = inhibition, usual class: inhibitors. HEK293T ELG1-luciferase levels, luminescence; cells co-treated with 5-fluorouridine. shares compounds with ELG1 repair inh. actives 68% (n = 670). AID 624248; also: potency is read from the fitted curve at half-maximal effect; nearly all actives have a fitted effect of over 55% in size
ELG1 MMS Luc: MMS-stimulated human ELG1 repair inhibition, confirmed. shares compounds with ELG1 repair inh. HEK293T luciferase-tagged ELG1 level, MMS stimulated. Potency, µM (doses to about 46.1 µM), for inactives: at the highest dose activity change, negative = inhibition, usual class: inhibitors. actives 53% (n = 670); also: potency is read from the fitted curve at half-maximal effect; nearly all actives have a fitted effect of over 60% in size
ELG1 5-FU: confirmation of ELG1 repair inhibitors: viability with 5FU; 670 tested, under 10 active; shares compounds with ELG1 repair inh; cell viability with 5-FU, ELG1-dependent repair; Potency, µM (doses to about 46.1 µM), without a hit: at the top dose activity change, negative = viability loss, actives largely listed as cytotoxic;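 also: ELG1-luc HEK293T cells cotreated with 5-fluorouridine at 10 µM final; potency is read from the fitted curve at half-maximal effect; viability measured 16 h after compound addition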
ELG1 MMS viab: confirmation of ELG1 repair inhibitors: viability with MMS; shares compounds with ELG1 repair inh; actives 33% (n = 670); AID 624251; Potency, µM (doses to about 46.1 µM), inactives show top-dose activity change, negative = viability loss, actives largely listed as cytotoxic; Cell viability with MMS, ELG1-dependent DNA repair;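 also: ELG1-luc HEK293T cells co-treated with 10 µM MMS; potency is read from the fitted curve at half-maximal effect; viability read 16 h after compound addition; nearly all actives have a fitted effect of over 60% in size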
ELG1 unstim viab: counter-screen for ELG1 repair inhibitors: unstimulated cell viability | shares compounds with ELG1 repair inh | cell viability counter-screen, unstimulated, luminescence | Potency, µM (highest dose often 45.9 µM), for inactives: at the highest dose activity change, negative = loss of viability, hits mostly cytotoxic | actives 8% (n = 900);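 also: potency is read from the fitted curve at half-maximal effect; compound exposure lasted 16 hours before reading; nearly all actives have a fitted effect of over 55% in size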
FLuc enzyme: inhibits purified firefly luciferase, counter-screen for ELG1 hits; shares compounds with ELG1 repair inh; purified firefly luciferase, luminescence counter-screen; Potency, µM (titrated, usually from 57.5 µM), for inactives: top-dose activity, negative = inhibition, hits mostly inhibitors; actives 10% (n = 350); also: potency is read from the fitted curve at half-maximal effect
Starred values were filed as active, the others as inactive; ? = inconclusive; . = no result given; [ ] = another dose, or the depositor's remark. Unless noted, calls follow the shape of the dose curve; as a rule, active = well fitted curve in the direction sought with a large enough effect; inconclusive = small, poorly fitted or top-dose-only effect, or another doubt; inactive = no such curve, though single readings can be large; an effect the other way counts as inactive or inconclusive. % is scaled to controls: 0 for no effect and ±100 for the full control effect.

SMILES	ELG1 repair inh	DT40 TDP1 CPT	TDP1 cell noCPT	TDP1 block	Giardia kill	IL-1B inflam inh	others
C1CCC2CCCCC2C1 (stereo not given)	?	4.0%	-19.2%	-1.0%	?	-5.0
C[C@]12CCC3C(CCC4=CC(O)CC[C@@]43/C=N/O)C1(O)CCC2C1=CC(=O)OC1 (stereo not given in full)	1.46µM*	4.4%	?	.	-20.5	-71.3*	ELG1 Luc conf=0.996µM*;ELG1 MMS Luc=0.445µM*;ELG1 5-FU=?;ELG1 MMS viab=1.25µM*;ELG1 unstim viab=0.499µM*
COC1C(O)C(C)O[C@@H](OC2CC[C@@]3(C)C4CC[C@]5(C)C(C6=CC(=O)OC6)CC[C@@]5(O)C4CC[C@@H]3C2)C1O (stereo not given in full)	.	1.03µM*	0.651µM*	14.0%[56.1 µM]	.	.	ELG1 FLuc counter=?;ELG1 Luc conf=0.0997µM*;ELG1 MMS Luc=0.0629µM*;ELG1 5-FU=?;ELG1 MMS viab=0.141µM*;ELG1 unstim viab=0.05µM*;FLuc enzyme=-6.0%
CN1C(=O)[C@@H](NC(=O)c2cc3ccccc3[nH]2)N=C(c2ccccc2)c2ccccc21	.	?	?	9.2%	.	.
CCOc1ccc(S(=O)(=O)NCCc2sc3nc(-c4ccc(C)cc4)nn3c2C)cc1	.	?	?	5.2%	.	.
O=C1c2ccccc2S(=O)(=O)c2cc(C(=O)N3CCN(c4c(Cl)cncc4Cl)CC3)ccc21	.	?	14.6µM*	.	5.6	-0.5
Cc1ccc(-n2nc3c(=O)n(CC(=O)Nc4ccccc4F)nc(C)c3c2C)c(C)c1	.	?	18.4µM*	-7.6%	.	.
COC1C(O)C(C)O[C@H](OC2CC[C@@]3(C=O)C4CC[C@]5(C)C(C6=CC(=O)OC6)CC[C@@]5(O)C4CC[C@@H]3C2)C1O (stereo not given in full)	.	0.651µM*	0.366µM*	9.6%[56.1 µM]	.	.	ELG1 FLuc counter=?;ELG1 Luc conf=0.177µM*;ELG1 MMS Luc=0.0706µM*;ELG1 5-FU=0.25µM*;ELG1 MMS viab=0.158µM*;ELG1 unstim viab=0.0445µM*;FLuc enzyme=?
CCOc1ccc(-c2c(C)n(-c3ccc(OCC)cc3)c3[n+]2CCCCC3)cc1	0.291µM*	0.206µM*	0.164µM*	0.0%	15.4	-92.3*	ELG1 FLuc counter=?;ELG1 Luc conf=?;ELG1 MMS Luc=0.5µM*;ELG1 5-FU=?;ELG1 MMS viab=0.445µM*;ELG1 unstim viab=5µM*;FLuc enzyme=-7.6%
CCn1cc(C(=O)N[C@@H](C)C(=O)OC)c(=O)c2cc3c(cc21)OCO3	?	-17.5%	-15.1%	.	-1.8	-5.1
CN1CCN=C(c2ccccc2)c2cc(Cl)ccc21	.	-87.6%	-86.5%	.	.	.
CC(C)(C)c1cc(O)ccc1O	.	1.68µM*	1.19µM*	6.4%	.	.
Cc1ccc(N2CCN(C(=O)C3CCC(CNS(=O)(=O)c4ccc(Br)s4)CC3)CC2C)cc1 (stereo not given)	.	7.31µM*	4.61µM*	-2.1%[12.3 µM]	.	.
CCC(=NC(C)c1ccccc1)c1c(O)[nH]c(=O)[nH]c1=O (stereo not given)	?	3.8%	-17.0%	.	-24.9	-9.7
COC[C@H]([C@@H](O)[C@@H](O)C(=O)NCC[C@@H](C)c1nc(/C=C/C[C@H]2OC3(C[C@H](O)[C@H]2C)OC([C@@H](C[C@@H](O)[C@@H](C)[C@@H](O)[C@@H](C)/C=C(C)/C(C)=C/C=C/C(C)=C\C#N)OC)[C@@H](OP(=O)(O)O)C3(C)C)co1)N(C)C (stereo not given in full)	.	0.0022µM*	0.0016µM*	3.7%	.	.	ELG1 FLuc counter=0.5µM*;ELG1 Luc conf=0.141µM*;ELG1 MMS Luc=0.0889µM*;ELG1 5-FU=1.77µM*;ELG1 MMS viab=0.0792µM*;ELG1 unstim viab=0.158µM*;FLuc enzyme=-1.0%
CCn1c(O)c(/C=N/NC(=O)c2ccccc2)c(=O)n(CC)c1=S	?	?	29.1µM*	8.0%	3.3	137.8
CCOC(=O)CNC(=O)N1Cc2cc(N3CCOCC3)ccc2-n2nncc2C1	.	-1.0%	-11.9%	.	.	-0.3
O=c1[nH]c(=O)n(Cc2ccc(F)cc2)c(O)c1/C=N/Nc1ccccc1	1.83µM*	18.1%	-14.5%	11.6%	6.0	9.6	ELG1 Luc conf=6.2%;ELG1 MMS Luc=1.9%;ELG1 5-FU=-0.2%;ELG1 MMS viab=-3.0%;ELG1 unstim viab=?
CC(=O)c1cccc(NC(=O)c2cccn(Cc3cccc(C)c3)c2=O)c1	.	23.1µM*	20.6µM*	-5.2%	.	.
CCOP(=S)(OCC)O/N=C(\C#N)c1ccccc1Cl	.	.	.	-10.2%	.	.
Cc1cc(N2CCOCC2)nc2ccc(NC(=O)CCC(=O)N3CCC4(CC3)OCCO4)cc12	?	-2.6%	-20.4%	3.1%	-19.7	3.3
COc1ccc(OC)c(CCNCc2c(C(=O)O)c(C)n(Cc3ccc(F)cc3Cl)c2C)c1	.	?	?	10.1%	.	.
O=C(CCl)c1ccc(Cl)cc1Cl	.	21.7µM*	13.7µM*	7.0%	.	.
COC(=O)C1=C(c2ccc3ccccc3c2)C[C@@H]2CC[C@H]1N2C(=O)NC(C)C	4.6%	?	18.4µM*	0.4%	-7.7	-1.2
COc1ccc(C(c2nnnn2C(C)(C)C)N2CCC3(CC2)C(=O)NCN3c2ccccc2)cc1 (stereo not given)	.	?	?	.	.	6.7
O=C(CCl)c1ccc(O)c(O)c1	.	?	11.2µM*	.	.	.	ELG1 unstim viab=-8.5%
C=CCn1c(O)c(C(CC)=Nc2cccc(C(=O)O)c2)c(=O)[nH]c1=O	?	-1.0%	-9.3%	.	2.7	50.4
Cc1[nH]c2ccc(OC(=O)N3CCOCC3)cc2c1C(=O)OC(C)C	?	?	?	3.9%	-4.8	-1.8

Screening data as filed in PubChem BioAssay.
